Measurements reported in PubChem BioAssay (Tox21).
Inconclusive results are not listed. The source made the active and inactive calls. Unless noted, the call rests on the fitted dose curve; in most records, active means well fitted curve in the direction sought with a large enough effect in the repeat runs; inconclusive means weak or mixed curves; inactive means no such curve, though single readings can be large; an effect the other way counts as inactive or inconclusive.

Assays:
[1] = qHTS assay to identify small molecule HDAC inhibitors - cell viability counter screen (AID 1259365); settings: HCT-116 viability, CellTiter-Glo ATP luminescence, 2 h; series mostly up to 92.4 µM; further: nearly all actives have a fitted effect of over 50% in size
In short: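 Measured quantity is CellTiter-Glo luminescence from wild-type HCT-116 cells after compound incubation of 2hr at 37C, 5% CO2; reagent developed 30min at room temperature.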

[2] = qHTS assay to identify small molecule agonists of the sonic hedgehog signaling (Shh) pathway - cell viability counter screen (AID 1259366); settings: NIH/3T3 Gli1-Luc viability, CellTiter-Fluor, 24 h; series mostly up to 92.4 µM; further: nearly all actives have a fitted effect of over 50% in size; further: potency means the concentration at half of the fitted maximal effect
In short: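 In quantitative high-throughput format, 3T3 Gli1-Luc cells were exposed to compounds for 24hr and multiplexed for viability using CellTiter-Fluor, incubated 1hr at 37C before the fluorescence read.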

[3] = qHTS assay to identify small molecule antagonists of the sonic hedgehog signaling (Shh) pathway - cell viability counter screen (AID 1259367); settings: NIH/3T3 Gli1-Luc viability, CellTiter-Fluor, 24 h; series mostly up to 92.4 µM; further: nearly all actives have a fitted effect of over 55% in size
In short: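 Viability was read by CellTiter-Fluor fluorescence in the same wells, reagent added 23 hr into compound treatment and incubated 1 hr at 37C. The 3T3 Gli1-Luc reporter cells (2,000/well) received conditioned medium after compound and ran 24 hr.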

[4] = qHTS assay to identify small molecule agonists of the sonic hedgehog signaling (Shh) pathway (AID 1259368; calls by dose curve;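 further: NIH/3T3-derived 3T3Gli1-Luc cells carrying a stable Gli1-driven firefly luciferase reporter; nearly all actives have a fitted effect of over 15% in size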); settings: NIH/3T3 Gli1-Luc reporter, luciferase, 24 h; series mostly up to 92.4 µM
In short: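 Cells of a mouse NIH/3T3 clone stably expressing luciferase under the Gli1 transcriptional response element are exposed to test chemicals for 24 hr at 37 C. Pathway activation is detected as a rise in luminescence.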

[5] = qHTS assay to identify small molecule antagonists of the sonic hedgehog signaling (Shh) pathway (AID 1259369; calls by dose curve; further: nearly all actives have a fitted effect of over 45% in size; further: potency means the concentration at half of the fitted maximal effect); settings: NIH/3T3 Gli1-Luc reporter, Shh antagonist, luminescence 24 h; series mostly up to 92.4 µM
In short: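 Cells are plated and held 4hr at 37 C, compounds (DMSO) are pinned in, conditioned medium is added to stimulate the pathway, and after 24hr luciferase reagent is added for 30min before luminescence is read.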

[6] = target: Estrogen receptor beta (Homo sapiens) (UniProt Q92731); test: qHTS assay to identify small molecule agonists of the estrogen receptor beta (ER-beta) signaling pathway (AID 1259377; active means well fitted activation curve with a large enough effect in the signal ratio in the repeat runs, not every such curve was filed as active; the % refers to the signal ratio); settings: ER-beta-UAS-bla HEK293T, beta-lactamase FRET ratio, 16 h; series mostly up to 92.4 µM
Chain of Estrogen receptor beta (Homo sapiens) (Q92731 whole entry, looked up): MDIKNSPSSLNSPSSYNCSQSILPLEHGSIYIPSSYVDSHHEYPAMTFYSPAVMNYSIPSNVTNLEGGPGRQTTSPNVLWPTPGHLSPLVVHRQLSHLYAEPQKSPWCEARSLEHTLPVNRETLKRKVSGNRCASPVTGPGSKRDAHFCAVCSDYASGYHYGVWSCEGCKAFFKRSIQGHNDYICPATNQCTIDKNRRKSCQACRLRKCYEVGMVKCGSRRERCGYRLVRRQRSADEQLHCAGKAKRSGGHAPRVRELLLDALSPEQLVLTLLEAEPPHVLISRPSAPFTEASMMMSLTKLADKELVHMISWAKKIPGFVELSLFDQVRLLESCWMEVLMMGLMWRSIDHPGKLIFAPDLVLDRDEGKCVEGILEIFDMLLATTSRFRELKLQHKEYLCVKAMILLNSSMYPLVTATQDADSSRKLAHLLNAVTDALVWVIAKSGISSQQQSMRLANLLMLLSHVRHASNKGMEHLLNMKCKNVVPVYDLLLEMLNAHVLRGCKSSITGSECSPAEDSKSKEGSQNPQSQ
In short: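 Reporter cells (HEK293T, ER-beta-UAS-bla) receive compounds or DMSO after a 6 hr pre-incubation. They then incubate 16 hr at 37C/5% CO2, and fluorescence from LiveBLAzer B/G substrate is measured after 2 hours at room temperature.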

[7] = target: Estrogen receptor beta (Homo sapiens) (UniProt Q92731); test: qHTS assay to identify small molecule antagonists of the estrogen receptor beta (ER-beta) signaling pathway (AID 1259378; active means well fitted inhibition curve with a large enough effect in the signal ratio in the repeat runs, not every such curve was filed as active; the % refers to the signal ratio; further: potency means the concentration at half of the fitted maximal effect); settings: ER-beta-UAS-bla HEK293T, beta-lactamase FRET ratio, 16 h; series mostly up to 92.4 µM
In short: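 Antagonist mode: compounds added to beta-lactamase reporter HEK293T ER-beta-UAS cells stimulated with E2 (1nM final), 16 hr at 37C. LiveBLAzer B/G FRET substrate, 2 hours room temperature, fluorescence read-out.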

[8] = qHTS assay to identify small molecule agonists of the androgen receptor (AR) signaling pathway in the presence of an antagonist - cell viability counter screen (AID 1259379); settings: MDA-kb2 viability, CellTiter-Fluor, 16 h; series mostly up to 92.4 µM; further: nearly all actives have a fitted effect of over 25% in size; further: potency means the concentration at half of the fitted maximal effect
In short: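 Cytotoxicity is assessed by CellTiter-Fluor in MDA-kb2 cells carrying an MMTV-driven luciferase reporter. Cells receive 3.0uM nilutamide plus compounds at 15 concentrations and incubate 16 hr at 37C without CO2 before fluorescence reading.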
On the % scale 0 is the no-effect control and ±100 the full control effect.

CC(CC(C)(C)C)CC(C)(C)CC(C)(C)C (stereo not drawn)
inactive: Potency [1] | Potency [2] | Potency [3] | Potency [4] | Potency [5] | outcome [6] | Potency [7] | Potency [8]

CCOC(=O)[C@H](C)O
inactive: Potency [1] | Potency [2] | Potency [3] | Potency [4] | Potency [7] | Potency [8]

CC(C)=CCC[C@H](C)CC=O
inactive: Potency [1] | Potency [2] | Potency [3] | Potency [4] | Potency [5]

COc1c(Br)cc(Br)c(C)c1Br
inactive: Potency [1] | Potency [2] | Potency [3] | Potency [4] | Potency [5] | Potency [8]

CCCCCCCCOC(=O)c1cc(O)c(O)c(O)c1
active: Potency [2] 24.3 µM | Potency [5] 2.17 µM | Potency [7] 15.4 µM | Potency [8] 17.2 µM
inactive: Potency [1] | Potency [4] | outcome [6]

C=COCCCC
inactive: Potency [1] | Potency [2] | Potency [3] | Potency [4] | Potency [5] | outcome [6] | Potency [7]

CCC(O)CO (stereo not drawn)
inactive: Potency [1] | Potency [2] | Potency [3] | Potency [4] | Potency [5] | outcome [6] | Potency [7]

c1ccc(-c2nc3ccccc3[nH]2)cc1
inactive: Potency [1] | Potency [2] | Potency [3] | Potency [4] | Potency [7]

O=[N+]([O-])c1ccc(O)c2ncccc12
inactive: Potency [1] | Potency [4]
active: Potency [2] 1.88 µM | Potency [5] 0.531 µM | Potency [7] 5.96 µM | Potency [8] 11.9 µM

CC(O)(c1ccc(Cl)cc1)c1ccc(Cl)cc1
inactive: Potency [1] | Potency [2] | Potency [4] | Potency [8]
active: Potency [5] 43.3 µM

O=c1cc[nH]cc1
inactive: Potency [1] | Potency [2] | Potency [3] | Potency [4] | Potency [5] | Potency [7] | Potency [8]

Clc1nc(C(Cl)(Cl)Cl)c(Cl)c(Cl)c1Cl
inactive: Potency [1] | Potency [2] | Potency [3] | Potency [4]

CC(C)(C)C1=CC(=O)C(C(C)(C)C)=CC1=O
inactive: Potency [1] | Potency [2] | Potency [4] | Potency [8]

CC(c1cc(C(C)(C)C)cc(C(C)(C)C)c1O)c1cc(C(C)(C)C)cc(C(C)(C)C)c1O
inactive: Potency [1] | Potency [2] | Potency [3] | Potency [4] | Potency [5] | Potency [7] | Potency [8]

CCCCNc1ccc(NCCCC)c2c1C(=O)c1ccccc1C2=O
inactive: viability change, negative = cytotoxic [2] -17.5% [at 19 µM] | viability change, negative = cytotoxic [3] -12.9% [at 19 µM] | activity change [4] -0.26% [at 18.9 µM, hits give high values] | activity change, negative = inhibition [5] -20.1% [at 19 µM] | activity, negative = inhibition [7] 17.4% [at 19 µM]

C=CC(=O)OCC(Br)CBr (stereo not drawn)
inactive: Potency [1] | Potency [2] | Potency [3] | Potency [4] | Potency [7] | Potency [8]

CC(C)(C)c1cc(CCC(=O)OCCSCCOC(=O)CCc2cc(C(C)(C)C)c(O)c(C(C)(C)C)c2)cc(C(C)(C)C)c1O
inactive: Potency [1] | Potency [2] | Potency [3] | Potency [4] | Potency [5] | outcome [6] | Potency [7] | Potency [8]
